Assay results: the supplement of paper PMC13380429
Unmarked numbers belong to inactive results.

Each compound was assayed on Vero E6 infected with SARS-CoV-2 (assay: SARS-CoV-2 infection rate relative to infected DMSO; higher = more infection, active = 60 or less). Conditions: 24 h.

SMILES | SARS-CoV-2 infection rate [%]
N#C/C(=C\c1cn(-c2ccccc2)c2ccccc12)C(=O)O (10 µM) | 99.5
Cc1ccc([N+](=O)[O-])cc1S(=O)(=O)N(C)/N=C/c1cnc2ccc(Br)cn12 (0.833333 µM) | 112
CN1CCN(c2nc3ccccc3nc2Cl)CC1 (10 µM) | 102
Cc1ccc(/N=C/N(C)/C=N/c2ccc(C)cc2C)c(C)c1 [amitraz] (10 µM) | 106
N=C(N)NCCC[C@@H](N)C(=O)N[C@@H](CCCNC(=N)N)C(=O)N1CCC[C@H]1C(=O)N1C[C@H](O)C[C@H]1C(=O)NCC(=O)N[C@@H](Cc1cccs1)C(=O)N[C@@H](CO)C(=O)N1Cc2ccccc2C[C@@H]1C(=O)N1[C@H](C(=O)N[C@@H](CCCNC(=N)N)C(=O)O)C[C@@H]2CCCC[C@@H]21 [icatibant-acetate] (10 µM) | 102
N#C/C(=C\c1ccc(O)c(O)c1)C(N)=O [tyrphostin-AG-99] (10 µM) | 106
Cc1ccccc1-n1c(CF)nc2ccc(N)cc2c1=O [afloqualone] (10 µM) | 96
CC(C)n1nccc1-c1ncccc1COc1cccc(O)c1C=O [voxelotor] (10 µM) | 102
